The values that follow come from PubChem BioAssay (NCATS).

Molecules are shown by their SMILES. Records with an inconclusive call do not appear. A call without a number means that no potency is given here. The source made the active and inactive calls. The call rests on the fitted dose curve; in most records, active means well fitted activation curve with a large enough effect; inconclusive means small, poorly fitted or top-dose-only effect; inactive means no such curve, though single readings can be large or run the other way.

Chain of Rap guanine nucleotide exchange factor 4 (Homo sapiens) (Q8WZA2 whole entry, looked up): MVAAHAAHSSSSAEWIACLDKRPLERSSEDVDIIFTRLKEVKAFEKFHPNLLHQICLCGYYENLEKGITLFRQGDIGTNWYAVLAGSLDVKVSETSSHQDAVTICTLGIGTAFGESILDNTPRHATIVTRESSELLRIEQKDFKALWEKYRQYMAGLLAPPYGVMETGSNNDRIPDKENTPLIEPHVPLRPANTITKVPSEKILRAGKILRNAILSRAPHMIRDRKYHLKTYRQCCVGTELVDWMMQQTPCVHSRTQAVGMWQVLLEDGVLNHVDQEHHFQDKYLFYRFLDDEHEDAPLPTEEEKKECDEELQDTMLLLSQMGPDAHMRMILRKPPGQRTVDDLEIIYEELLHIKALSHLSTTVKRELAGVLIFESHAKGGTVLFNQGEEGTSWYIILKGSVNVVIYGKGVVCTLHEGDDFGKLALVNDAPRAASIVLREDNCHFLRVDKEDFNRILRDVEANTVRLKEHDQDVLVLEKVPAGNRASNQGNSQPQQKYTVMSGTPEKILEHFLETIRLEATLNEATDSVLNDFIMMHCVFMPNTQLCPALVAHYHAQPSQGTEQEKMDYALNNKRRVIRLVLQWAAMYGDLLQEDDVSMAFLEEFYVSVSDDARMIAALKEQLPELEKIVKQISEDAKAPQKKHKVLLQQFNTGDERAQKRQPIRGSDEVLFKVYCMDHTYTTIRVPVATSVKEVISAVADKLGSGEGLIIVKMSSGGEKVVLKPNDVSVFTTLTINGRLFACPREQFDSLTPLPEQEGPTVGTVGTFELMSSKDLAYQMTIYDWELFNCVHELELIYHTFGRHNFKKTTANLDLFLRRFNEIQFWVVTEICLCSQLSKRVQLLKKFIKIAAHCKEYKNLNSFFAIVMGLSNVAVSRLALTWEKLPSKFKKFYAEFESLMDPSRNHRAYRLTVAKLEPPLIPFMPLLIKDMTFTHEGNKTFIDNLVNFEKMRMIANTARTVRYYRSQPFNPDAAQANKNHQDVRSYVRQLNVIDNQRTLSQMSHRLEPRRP

The target in the first test is Rap guanine nucleotide exchange factor 3 (Homo sapiens) (UniProt O95398). The experiment in a line: Confirmatory qHTS for agonist of cAMP-regulated guanine nucleotide exchange factor 3 (EPAC1) (AID 1645881).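 Further: EPAC1 catalysed release of BODIPY-GDP from Rap1B seen as fluorescence loss; nearly all actives have a fitted effect of over 75% in size.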 Particulars: EPAC1 Rap1B BODIPY-GDP exchange fluorescence; series mostly up to 154 µM. For orientation: In qHTS, concentration-response curves come from the screen itself.
Chain of Rap guanine nucleotide exchange factor 3 (Homo sapiens) (O95398 whole entry, looked up): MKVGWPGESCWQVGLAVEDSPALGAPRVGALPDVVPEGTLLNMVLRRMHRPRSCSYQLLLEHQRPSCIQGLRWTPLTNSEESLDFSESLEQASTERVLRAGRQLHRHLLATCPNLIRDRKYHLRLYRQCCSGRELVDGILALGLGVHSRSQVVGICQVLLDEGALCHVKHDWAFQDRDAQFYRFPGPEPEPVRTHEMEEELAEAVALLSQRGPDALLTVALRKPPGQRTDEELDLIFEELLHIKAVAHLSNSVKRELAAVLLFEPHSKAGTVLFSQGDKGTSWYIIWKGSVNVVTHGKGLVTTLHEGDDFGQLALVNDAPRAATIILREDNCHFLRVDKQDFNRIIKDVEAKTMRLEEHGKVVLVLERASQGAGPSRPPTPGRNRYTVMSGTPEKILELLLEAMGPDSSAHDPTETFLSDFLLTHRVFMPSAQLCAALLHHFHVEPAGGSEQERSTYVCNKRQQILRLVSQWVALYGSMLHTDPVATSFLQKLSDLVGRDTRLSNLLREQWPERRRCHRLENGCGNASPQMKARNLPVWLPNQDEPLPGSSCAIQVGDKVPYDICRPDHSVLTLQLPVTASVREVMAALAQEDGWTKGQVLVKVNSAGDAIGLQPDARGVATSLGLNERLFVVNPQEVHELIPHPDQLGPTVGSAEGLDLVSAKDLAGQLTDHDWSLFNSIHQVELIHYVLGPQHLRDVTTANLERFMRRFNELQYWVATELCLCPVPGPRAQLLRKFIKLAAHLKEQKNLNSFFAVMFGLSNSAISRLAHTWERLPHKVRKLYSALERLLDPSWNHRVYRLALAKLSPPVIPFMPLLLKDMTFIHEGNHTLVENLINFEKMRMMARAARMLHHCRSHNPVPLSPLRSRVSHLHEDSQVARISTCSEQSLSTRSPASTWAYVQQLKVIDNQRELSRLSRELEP
In the case of `CC(Oc1ccccc1)C(=O)Nc1nnc(S(=O)(=O)N2CCCCC2)s1` (stereo not given), the Potency result was “inactive”.

`COc1cc(OC)nc(Oc2cccc(Cl)c2C)n1`: the Potency entry was “inactive”.

`CCN(CC)c1nc(SCC(=O)O)nc(N(CC)CC)n1`: the Potency entry is “inactive”.

Consider `C=CCOc1ccc(/C=C2\SC(=S)N(NS(=O)(=O)c3ccc(C)cc3)C2=O)cc1`, for which the Potency entry was “inactive”.

In the case of `O=C1S/C(=C\c2ccc(O)c([N+](=O)[O-])c2)C(=O)N1c1ccccc1Cl`, the Potency entry is “inactive”.

Turning to `O=C(NCCCn1ccnc1)c1cc(-c2cccnc2)nc2ccc(Br)cc12`, the Potency entry is “inactive”.

As to `COC(=O)C1=C(C)N(Cc2ccco2)C(=O)/C1=C\c1ccc(N(C)C)cc1`, the Potency entry was “inactive”.

For the compound `Cc1ccc(NC(=O)c2cccc(NC(=O)/C=C/c3ccco3)c2)cc1C`, the Potency result is “inactive”.

For the compound `Cc1cc(Br)c2c(c1)C(O)(N1CCCCC1C)C(=O)N2` (stereo not given), the Potency entry is “inactive”.

For `CCCCNC(=O)Cn1nc(N2CCN(c3ccccc3OC)CC2)ccc1=O`, the Potency result was “inactive”.

On to `CC(=O)c1c(C(C)=O)c(C)n(-c2nc(-c3ccccc3)c(C)s2)c1C`, for which the Potency entry is “inactive”.

With `COc1ccccc1OCC(=O)Nc1cccc(S(=O)(=O)NC2=NCCCCC2)c1`, the Potency result is “inactive”.

Take `CN(C(=O)COC(=O)/C=C/c1ccc2c(c1)OCO2)c1c(N)n(Cc2ccccc2)c(=O)[nH]c1=O`: the Potency entry is “inactive”.

As for `CCOc1ccc(/C=C/C(=O)c2cc(Br)ccc(=O)c2O)cc1`, the Potency entry was “inactive”.

For `Cc1ccc(Sc2ccc(S(=O)(=O)Nc3ccc(C(=O)O)cc3)cc2)cc1C`, the Potency result was “inactive”.

Another test has as its target Rap guanine nucleotide exchange factor 4 (Homo sapiens) (UniProt Q8WZA2). Kind of test: Confirmatory qHTS for agonist of cAMP-regulated guanine nucleotide exchange factor 4 (EPAC2) (AID 1645884).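 Further: nucleotide exchange releases bodipy-GDP from Rap1 and this lowers its fluorescence; nearly all actives have a fitted effect of over 65% in size.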 Particulars: EPAC2 GEF activity, Rap1B-BODIPY-GDP fluorescence; series mostly up to 154 µM.
On to `O=C(O)c1cc(N/N=C/c2ccncc2)ccc1Cl`, for which the activation is 1.56% [at 17.1 µM, percent relative to cAMP agonist control] (inactive).

Consider `Cc1ccccc1OCCC(=O)OCC(=O)N1CCN(S(=O)(=O)c2ccc(Cl)cc2)CC1`, for which the activation is 7.52% [at 17.1 µM, percent relative to cAMP agonist control] (inactive).

Take `COCCNC(=O)CS(=O)Cc1nc(-c2ccc(Cl)cc2)oc1C` (stereo not given): the activation was 3.09% [at 17.1 µM, percent relative to cAMP agonist control] (inactive).

`O=c1oc2ccccc2nc1/C=C(O)/C=C\c1ccccc1`: the activation is 2.36% [at 17.1 µM, percent relative to cAMP agonist control] (inactive).

For `Nc1[nH]c(C(=O)c2ccccc2)c(-c2ccccc2C(F)(F)F)c1C(=O)NCCc1cccs1`, the Potency entry was “inactive”.

As for `CCCOc1c(OC)cccc1C1CC(=O)Nc2cc(OC)c(OC)c(OC)c21` (stereo not given), the Potency entry was “inactive”.

Take `CCOc1nc(C)cc(C)c1S(=O)(=O)c1ccc(Cl)cc1`: the activation was -7.98% [at 17.1 µM, percent relative to cAMP agonist control] (inactive).

For `COc1ccc2nc(N3CCN(C(=O)C4CC4)CC3)sc2c1`, the Potency result is “inactive”.

With `COc1cc(-c2c(CCO)sc3ccccc23)cc(OC)c1OC`, the activation is 1.4% [at 17.1 µM, percent relative to cAMP agonist control] (inactive).

Consider `c1ccc(OCCCn2ccnc2)cc1`, for which the Potency entry is “inactive”.

In the case of `CC(=O)Oc1c(Sc2ccccc2[N+](=O)[O-])c(C)nn1C(C)(C)C`, the Potency result is “inactive”.

For the compound `C[C@@H](c1ccccc1)N1Cc2ccccc2Oc2cc(Br)ccc2S1(=O)=O`, the Potency result is “inactive”.

On to `O=C(N[C@@H](Cc1c[nH]c2ccccc12)C(=O)O)OCC1c2ccccc2-c2ccccc21`, for which the Potency result was “inactive”.

On to `O=C(CN1C(=O)N/C(=C\c2ccccc2OCc2ccc(C(=O)O)cc2)C1=O)Nc1ccccc1F`, for which the activation is 5.81% [at 17.1 µM, percent relative to cAMP agonist control] (inactive).

Consider `CN1C(=O)/C(=C\c2ccc(N(C)C)cc2)OC1=S`, for which the Potency result was “inactive”.

Turning to `CC1CCCCC1NC(=O)COC(=O)c1c2c(nc3ccccc13)/C(=C/c1ccco1)CC2` (stereo not given), the Potency entry was “inactive”.

For the compound `CCCc1[nH]nc2c1C(c1cccnc1)C(C#N)=C(N)O2` (stereo not given), the activation is 5.78% [at 17.1 µM, percent relative to cAMP agonist control] (inactive).

Regarding `C=CCn1c(CSCc2ccc(Cl)cc2Cl)nnc1SCC(=O)Nc1ccc(C(=O)O)cc1`, the activation was 0.968% [at 17.1 µM, percent relative to cAMP agonist control] (inactive).

As for `CC(Sc1ccc(Cl)cc1)C(=O)NNC(=O)c1csc(N2CCOCC2)n1` (stereo not given), the activation was 4.3% [at 17.1 µM, percent relative to cAMP agonist control] (inactive).

Regarding `COc1cc2c(cc1OC)C(c1ccccc1Cl)N(C)CC2` (stereo not given), the activation was 2.32% [at 17.1 µM, percent relative to cAMP agonist control] (inactive).
